About 83,000 compounds went through this panel and 20% of them were active in at least one assay; those are over-represented in the sample as a whole.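 Values shown are percent growth following 48 h exposure of cells in 96-well plates to a single concentration of compound; below 10 was considered active.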 A number with no mark means an inactive call. The source made the active and inactive calls.
What follows are molecules tested on NCI-H322M lung (assay: NCI-60 one-dose screen, 48 h (100 = growth as untreated, 0 = no growth, -100 = all killed)). Settings: 10 µM unless noted.

Row | SMILES | growth
1 | CCCCCc1ccc(S(=O)(=O)Nc2cc(-c3csc(NC(=O)CN4CCN(CCO)CC4)n3)ccc2OC)cc1 | 52.3%
2 | N/C(=N\C(N)=N\c1nc2ccccc2s1)c1ccc(C(F)(F)F)cc1 | 100%
3 | CCn1c(SCC(=O)Nc2cccc(C(=O)/C=C/c3ccc(Br)cc3)c2)nc2ccccc2c1=O | 94.3%
4 | O=S(=O)(NCCCNc1nccc(-c2[nH]c(-c3ccccc3)nc2-c2ccc(Cl)c(O)c2)n1)c1ccc(Br)cc1 | 58.4%
5 | CS(=O)(=O)Nc1cc(-c2ccc3ncc(C#N)c(N[C@H](CO)c4ccccc4)c3c2)cnc1Cl | 78.3%
6 | Cn1ccnc1C(=O)/C=C/c1ccc(CNC(=O)c2ccc(Cl)cc2)cc1 | 6.29% (active)
7 | O=C(Cn1cc(-c2ccccc2)nn1)Nc1nc(-c2ccc(Cl)cc2)cs1 | 100%
8 | Nc1cc(F)ccc1NC(=O)c1ccc(NC(=O)C/C=C/c2cccnc2)cc1 | 67%
9 | CCOC(=O)C1=NNC(c2ccc(Cl)cc2)C1C(=O)N1C(=S)NC(=O)C1CC(C)C (stereo not given) | 94.7%
10 | COc1ccc(S(=O)(=O)NCCCNc2nccc(-c3[nH]c(-c4ccccc4)nc3-c3ccc(Cl)c(O)c3)n2)cc1 | 96.5%
11 | N=c1c2cc(-c3ccccc3)oc2ncn1/N=C/c1ccc(Br)cc1 | 78.1%
12 | CS(=O)(=O)Nc1cc(-c2ccc3ncc(C#N)c(Nc4cccc(Cl)c4F)c3c2)cnc1Cl | -10.2% (active)
13 | C=CCn1c(SCC(=O)Nc2ccc(C(=O)/C=C/c3ccc(Cl)cc3)cc2)nnc1-c1c[nH]c2ccccc12 | 88%
14 | Cc1ccc(NC(=O)c2ccc(CN3CCN(C)CC3)cc2)cc1Oc1ccc(-c2[nH]nc3ncnc(N)c23)cc1 | 97.3%
15 | c1ccc(C(c2nc3ncncc3[nH]2)N2CSc3nc4ccccc4n3C2)cc1 (stereo not given) | 106%
16 | COc1ccc(Cn2cc3c(c2-c2cc(OC)c(OC)c(OC)c2)CCc2c(CN4CCCC4)noc2-3)cc1 | 51.8%
17 | CC1=CC(=O)C2=C(C)CC(OC(=O)CCc3ccccc3)[C@@H]3[C@H](OC(=O)[C@@H]3C)[C@@H]12 (stereo not given in full) | 96.8%
18 | CCCCCc1ccc(S(=O)(=O)Nc2cccc(-c3csc(NC(=O)CN4CCN(CCO)CC4)n3)c2)cc1 | 98.6%

Row | SMILES | growth
19 | O=C(Nc1ccc(F)c(F)c1)c1cc(-c2ccc(F)cc2F)ccc1O | 3.88% (active)
20 | COc1c(N2CC3CCCNC3C2)c(F)cc2c(=O)c(C(=O)N/N=C/c3ccc(N(C)C)cc3)cn(C3CC3)c12 (stereo not given) | 93.6%
21 | CC(=O)C1=C(C)NC(NN)=NC1c1cccc(Cl)c1 (stereo not given) | 96.7%
22 | C=CCn1c(SCC(=O)Nc2ccc(C(=O)/C=C/c3ccc(Br)cc3)cc2)nnc1-c1c[nH]c2ccccc12 | 93.7%
23 | COc1cc(Cn2cc3c(c2)-c2onc(CN4CCCC4)c2CC3)cc(OC)c1OC | 90.6%
24 | O=C1Nc2ccccc2/C1=C/c1ccc(CO)n1-c1ccc(Cl)cc1 | 102%
25 | O=C(CSc1nc2ccccc2c(=O)n1-c1ccc(Cl)cc1)N/N=C/c1ccc(N2CCCCC2)cc1 | 77%
26 | Cc1ccc(-n2c(/C=C3\C(=O)Nc4ccccc43)ccc2CO)cc1 | 103%
27 | NC(=O)c1c(NC(=O)c2ccc(F)cc2F)sc2c1CCC(=O)C2 | 99.8%
28 | CCC(CC)N1C(=O)/C(=c2\sc3n(c2=O)NC2C(N=3)N(CC)C(=O)N2CC)c2ccccc21 (stereo not given) | 80.6%
29 | Clc1cccc(/C=N/Nc2nc(N/N=C/c3cccc(Cl)c3Cl)nc(N3CCCCC3)n2)c1Cl | 90%
30 | CCn1c2ccccc2c2cc(-n3nncc3-c3ccccc3)ccc21 | 45.1%
31 | Cc1c(Cl)cccc1S(=O)(=O)Nc1ccc2c(c1)C(=O)N(C1CCC(=O)NC1=O)C2=O (stereo not given) | 88.8%
32 | COc1ccc(NC(=O)CSc2nnc(-c3ccc4nc(-c5ccccc5)[nH]c4c3)o2)cc1 | 98%
33 | CCOP(=O)(OCC)OC[C@]12CCC(C)(C)C=C1[C@H]1CC[C@@H]3[C@@]4(C)CC[C@H](OP(=O)(OCC)OCC)C(C)(C)[C@@H]4CC[C@@]3(C)[C@]1(C)CC2 | 1.63% (active)
34 | CCOC(=O)C(=O)CC(=O)N1C(=S)NC(=O)C1CC(C)C (stereo not given) | 96.8%
35 | COc1cc(Cn2cc3c(c2)-c2onc(CN4CCOCC4)c2CC3)cc(OC)c1OC | 100%
